From the supplement of paper PMC12645437, “Orthogonal IMiD-Degron Pairs Induce Selective Protein Degradation in Cells” (ACS Chemical Biology, 2025)
Over roughly 8,300 sequences, “log2 fold change of degron read counts, EGFP-low vs EGFP+ sorted cells (limma voom), compound-induced degradation” has its median near -1.1; the highest 2% begin near 3.2. The sample as a whole holds a higher share of the highest values than the screen did.

T1: CRBN, Q96SW2
T1 chain: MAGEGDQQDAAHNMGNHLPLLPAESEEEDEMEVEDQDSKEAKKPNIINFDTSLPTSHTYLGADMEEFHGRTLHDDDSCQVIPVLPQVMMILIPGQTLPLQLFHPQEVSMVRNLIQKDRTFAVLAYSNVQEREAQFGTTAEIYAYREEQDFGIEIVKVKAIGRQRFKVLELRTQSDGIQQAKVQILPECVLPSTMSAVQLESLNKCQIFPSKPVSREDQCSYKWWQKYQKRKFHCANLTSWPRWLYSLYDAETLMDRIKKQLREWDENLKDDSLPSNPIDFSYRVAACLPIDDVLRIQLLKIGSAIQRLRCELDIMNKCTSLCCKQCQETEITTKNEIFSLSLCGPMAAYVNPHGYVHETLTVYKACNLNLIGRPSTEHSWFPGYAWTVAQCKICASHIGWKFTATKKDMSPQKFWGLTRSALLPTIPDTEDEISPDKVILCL


Molecular target: T1, CRBN, Q96SW2
Experiment: log2 fold change of degron read counts, EGFP-low vs EGFP+ sorted cells (limma voom), compound-induced degradation; higher = more compound-induced degradation of the degron-EGFP fusion; degrons are variants of IKZF1/3 zinc finger 2; compound dose not given here
Details: Jurkat, 18 h
Procedure: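 Pooled library of 8380 IKZF3 ZF2 degron mutants (positions 146-167 varied within the IKZF3 130-189 degron; only the varied core is printed, flanks not printed) fused to EGFP with IRES-mCherry, lentivirally expressed in Jurkat cells. mCherry+ cells were treated with one IMiD compound for 18 h (dose not stated) and FACS-sorted into EGFP-low and EGFP+ populations. Degron sequences were counted by NGS, and log2FC (EGFP-low vs EGFP+) was estimated by limma voom over 3 biological replicates.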

[1] = compound: compound 19 (5-tert-butyl-thalidomide)
[2] = compound: compound 22 (5-morpholino-thalidomide)
[3] = compound: compound 33 (diphenyl IMiD analogue)
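Further: pooled lentiviral library of zinc finger degron-EGFP fusions in mCherry-positive Jurkat cells, FACS-sorted after compound exposure, with degron abundance counted by next-generation sequencing.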

Sequence	log2 fold change of degron read counts [1]	log2 fold change of degron read counts [2]	log2 fold change of degron read counts [3]	log2 fold change of degron read counts (compound: thalidomide)
FMCEICGRLFTQKGNLLRHIKL [46F_47M_49E_50I_52G_53R_54L_55F_67L_, Q9UKT9]	-2.26	-3.02	-1.18	-0.917
FNCPICGHCFTQKGNLLRHIKL [46F_47N_49P_50I_52G_53H_54C_55F_67L_, Q9UKT9]	-2.1	-3.11	-1.84	-2.15
FNCDICGAWFTQKGNLLRHIKL [46F_47N_49D_50I_52G_53A_54W_55F_67L_, Q9UKT9]	-1.24	-2.06	-2.22	-2.05
FMCPVCGASFTQKGNLLRHIKL [46F_47M_49P_50V_52G_53A_54S_55F_67L_, Q9UKT9]	1.06	2.04	2.75	2.02
FECPVCGASFTQKGNLLRHIKL [46F_47E_49P_50V_52G_53A_54S_55F_67L_, Q9UKT9]	1.95	-0.732	2.2	2.9
FQCPVCGASFTQKGNLLRHIKL [46F_47Q_49P_50V_52G_53A_54S_55F_67L_, Q9UKT9]	2.35	2.72	2.38	3.6
FNCPVCGASFTQKGNLLRHIKL [46F_47N_49P_50V_52G_53A_54S_55F_67L_, Q9UKT9]	2.78	1.17	1.06	0.433
FGCPVCGASFTQKGNLLRHIKL [46F_47G_49P_50V_52G_53A_54S_55F_67L_, Q9UKT9]	3.39	2.36	2.57	1.08
FVCPVCGASFTQKGNLLRHIKL [46F_47V_49P_50V_52G_53A_54S_55F_67L_, Q9UKT9]	0.217	2.83	2.01	2.79
FDCPVCGASFTQKGNLLRHIKL [46F_47D_49P_50V_52G_53A_54S_55F_67L_, Q9UKT9]	2.73	0.654	1.35	1.92
FKCPVCGASFTQKGNLLRHIKL [46F_47K_49P_50V_52G_53A_54S_55F_67L_, Q9UKT9]	1.07	-1.4	-1.51	0.152
FACPVCGASFTQKGNLLRHIKL [46F_47A_49P_50V_52G_53A_54S_55F_67L_, Q9UKT9]	3.54	2.15	1.39	1.39
FTCPVCGASFTQKGNLLRHIKL [46F_47T_49P_50V_52G_53A_54S_55F_67L_, Q9UKT9]	1.45	2.72	2.67	2.79
FFCPVCGASFTQKGNLLRHIKL [46F_47F_49P_50V_52G_53A_54S_55F_67L_, Q9UKT9]	3.04	3.18	2.27	1.42
FSCPVCGASFTQKGNLLRHIKL [46F_47S_49P_50V_52G_53A_54S_55F_67L_, Q9UKT9]	3.33	2.24	2.42	1.71
